Laboratory results taken from PubChem BioAssay (NCI).
About 83,000 compounds went through this panel and 20% of them were active in at least one assay; those are over-represented in the sample as a whole.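 Negative percent growth values reflect cell death: -40 means 40% of the cells present at the start died, and -100 means all died.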 Active and inactive are the calls of the source. Rule for the calls: active = growth percent below 10; inactive = the rest.

Assays:
Assay in all cases: NCI-60 one-dose screen, 48 h (100 = growth as untreated, 0 = no growth, -100 = all killed)
Conditions in all cases: 10 µM unless noted
DU-145 prostate = tested on: DU-145 prostate
K-562 leukemia = tested on: K-562 leukemia
MALME-3M melanoma = tested on: MALME-3M melanoma
MDA-MB-231 breast = tested on: MDA-MB-231 breast
RXF 393 renal = tested on: RXF 393 renal
SF-268 CNS = tested on: SF-268 CNS
SF-295 CNS = tested on: SF-295 CNS
SF-539 CNS = tested on: SF-539 CNS
UACC-257 melanoma = tested on: UACC-257 melanoma
M14 melanoma = tested on: M14 melanoma
HT29 colon = tested on: HT29 colon
SNB-75 CNS = tested on: SNB-75 CNS
SNB-19 CNS = tested on: SNB-19 CNS
U251 CNS = tested on: U251 CNS
PC-3 prostate = tested on: PC-3 prostate
SK-MEL-5 melanoma = tested on: SK-MEL-5 melanoma
UACC-62 melanoma = tested on: UACC-62 melanoma
LOX IMVI melanoma = tested on: LOX IMVI melanoma
SK-MEL-28 melanoma = tested on: SK-MEL-28 melanoma

Measured: growth

FC(F)(F)c1cc(Nc2ccc3cc(OCCCN4CCOCC4)ccc3n2)ccc1Cl
inactive: DU-145 prostate 47.6% | MALME-3M melanoma 47.4% | SF-268 CNS 46.9% | UACC-257 melanoma 49.2% | M14 melanoma 19% | SNB-75 CNS 10.8% | SNB-19 CNS 41.1% | PC-3 prostate 23.5% | SK-MEL-5 melanoma 64.4% | SK-MEL-28 melanoma 13.7%
active: K-562 leukemia -27.3% | MDA-MB-231 breast -17.8% | RXF 393 renal -0.217% | SF-295 CNS -56.7% | SF-539 CNS -0.973% | HT29 colon -50.3% | U251 CNS -10.6% | UACC-62 melanoma -29.7% | LOX IMVI melanoma -82.1%

Cn1cc2c(c1)-c1nc(Nc3ccccc3)ncc1CC2
inactive: DU-145 prostate 56.5% | K-562 leukemia 85.2% | MALME-3M melanoma 95.3% | MDA-MB-231 breast 67.4% | RXF 393 renal 62.4% | SF-268 CNS 72.2% | SF-295 CNS 84.3% | SF-539 CNS 65.6% | UACC-257 melanoma 89.7% | M14 melanoma 55% | HT29 colon 79.9% | SNB-75 CNS 75.7% | SNB-19 CNS 69.4% | U251 CNS 59.7% | PC-3 prostate 58.5% | SK-MEL-5 melanoma 73.2% | UACC-62 melanoma 51.1% | LOX IMVI melanoma 49.6% | SK-MEL-28 melanoma 99.9%

COc1ccc(/C=N/C2=C(C#N)C(c3ccc(OC)cc3)c3ccc4ccccc4c3O2)cc1 (configuration not stated)
inactive: DU-145 prostate 97.7% | K-562 leukemia 23.4% | MALME-3M melanoma 74.2% | MDA-MB-231 breast 53.5% | RXF 393 renal 84.8% | SF-268 CNS 77.2% | SF-295 CNS 88.6% | SF-539 CNS 79.5% | UACC-257 melanoma 92.1% | M14 melanoma 69.7% | HT29 colon 123% | SNB-75 CNS 45.5% | SNB-19 CNS 80% | U251 CNS 84.5% | PC-3 prostate 70% | SK-MEL-5 melanoma 70.4% | UACC-62 melanoma 57.8% | LOX IMVI melanoma 72.6% | SK-MEL-28 melanoma 79.7%

COc1ccc(-c2ccc3c(c2)sc2nc(-c4ccc(F)cc4)cn23)cc1
inactive: DU-145 prostate 60.3% | K-562 leukemia 76.6% | MALME-3M melanoma 101% | MDA-MB-231 breast 93.5% | RXF 393 renal 98.8% | SF-268 CNS 110% | SF-295 CNS 32.5% | SF-539 CNS 100% | UACC-257 melanoma 80.9% | M14 melanoma 98% | HT29 colon 82.8% | SNB-75 CNS 98.9% | SNB-19 CNS 103% | U251 CNS 83.3% | PC-3 prostate 81.7% | SK-MEL-5 melanoma 33.1% | UACC-62 melanoma 65% | LOX IMVI melanoma 102% | SK-MEL-28 melanoma 105%

Cc1ccc(CCC(=O)Nc2ncc(Cc3cc(Cl)ccc3Cl)s2)o1
inactive: DU-145 prostate 13.8% | MALME-3M melanoma 41.5% | MDA-MB-231 breast 12.4% | SF-268 CNS 57.6% | UACC-257 melanoma 66.9% | SNB-19 CNS 21.7% | U251 CNS 18% | PC-3 prostate 23.6% | UACC-62 melanoma 21.2% | LOX IMVI melanoma 13.3% | SK-MEL-28 melanoma 55.7%
active: K-562 leukemia 9.78% | RXF 393 renal -8.55% | SF-295 CNS 7.41% | SF-539 CNS -16.4% | M14 melanoma 6.18% | HT29 colon 4.92% | SNB-75 CNS -1.75% | SK-MEL-5 melanoma 7.9%

NC(N)=NN=C(c1ccccc1)c1ccccc1
inactive: DU-145 prostate 22.8% | K-562 leukemia 21.7% | MALME-3M melanoma 48.8% | MDA-MB-231 breast 59.6% | SF-268 CNS 46.1% | SF-295 CNS 43% | SF-539 CNS 19.3% | UACC-257 melanoma 64.4% | HT29 colon 11.7% | SNB-19 CNS 47% | U251 CNS 32.1% | PC-3 prostate 23.8% | UACC-62 melanoma 54.8% | LOX IMVI melanoma 30.8% | SK-MEL-28 melanoma 43.1%
active: RXF 393 renal -28.4% | M14 melanoma -6.76% | SNB-75 CNS -7.05% | SK-MEL-5 melanoma 3.67%

CC/C=C\CCC/C=C1/C(=O)C=C[C@@H]1C/C=C\CCCC(=O)O
inactive: DU-145 prostate 83.9% | MALME-3M melanoma 92% | MDA-MB-231 breast 44.1% | RXF 393 renal 108% | SF-268 CNS 89% | SF-295 CNS 82.9% | SF-539 CNS 103% | UACC-257 melanoma 72.3% | M14 melanoma 54.6% | HT29 colon 31.9% | SNB-75 CNS 86.5% | SNB-19 CNS 69.2% | U251 CNS 39.8% | PC-3 prostate 57.6% | SK-MEL-5 melanoma 16.9% | UACC-62 melanoma 15.6% | SK-MEL-28 melanoma 87.1%
active: K-562 leukemia 7.87% | LOX IMVI melanoma 0.644%

Cc1ccc(S(=O)(=O)n2cc(CNc3ccc(N4CCOCC4=O)cc3)c3ccccc32)cc1
inactive: DU-145 prostate 67.6% | K-562 leukemia 82.4% | MALME-3M melanoma 62.9% | MDA-MB-231 breast 87.8% | SF-268 CNS 89.4% | SF-295 CNS 88.7% | SF-539 CNS 96.8% | UACC-257 melanoma 86.6% | M14 melanoma 93.3% | HT29 colon 89.1% | SNB-75 CNS 73.4% | SNB-19 CNS 97.7% | U251 CNS 95.1% | PC-3 prostate 89.6% | SK-MEL-5 melanoma 93% | UACC-62 melanoma 78.2% | LOX IMVI melanoma 87.2% | SK-MEL-28 melanoma 101%
active: RXF 393 renal -8.02%
